Source: PubChem BioAssay
HttQ103 aggreg: reduces HttQ103-GFP aggregates in PC12 cells; PC12 HttQ103-GFP aggregates, Acumen cytometry, 40 h; Potency, µM (series often up to 46.1 µM), actives largely listed as inhibitors; hit rate 1.1% among 220,000; note: nearly all actives have a fitted effect of over 60% in size
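Ecdysone-promoter PC12 model expressing HTT exon 1 Q103 fused to GFP, induced by tebufenozide at 100 nM final. Compounds titrated; aggregates sized 1–25 µm scored on a 488 nm laser cytometer.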
HTT ATP protect: cytoprotection in Huntington HTT-Q103 PC12 cell model | Potency, µM (top dose mostly 56.4 µM), actives largely listed as activators | PC12 HTT-Q103 induced, cytoprotection, ATP luminescence, 40 h | hit rate 0.14% among 230,000 | AID 1471; note: nearly all actives have a fitted effect of over 45% in size
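Huntington model: PC12 line, ecdysone-inducible HTTQ103 exon1–GFP, tebufenozide 100 nM. Test articles in a dose series. Endpoint luminescence from cellular ATP.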
ERK EGF block: inhibitors of EGF-stimulated ERK signaling pathway | HEK293-V1b, EGF-stimulated phospho-ERK AlphaScreen | Potency, µM (series often up to 11.5 µM), hits mostly inhibitors | hit rate 0.41% among 130,000; note: nearly all actives have a fitted effect of over 55% in size
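In this qHTS, HEK293 cells with stable type-1 vasopressin (V1b) receptor were exposed to compound at 37C for 30 min, stimulated 5 min with EGF at 25 nM, lysed, and probed for phospho-ERK by AlphaScreen.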
Of the large screens only hits and unclear results are named; the others gave an inactive call. Only some compounds are listed: those with a hit (about 1.4% of all), similar ones and a draw of the others. Calls come from the whole dose curve; as a rule, active = well fitted curve in the direction sought with a large enough effect; inconclusive = small, poorly fitted or top-dose-only effect, or another doubt; inactive = no such curve, though single readings can be large; an effect the other way counts as inactive or inconclusive.

O=C1C=C(Nc2ccccc2)c2ccccc2C1=O	HttQ103 aggreg 4.47µM
Cc1ncc(C[n+]2csc(CCOC(=O)CC34CC5CC(CC(C5)C3)C4)c2C)c(N)n1	none
Cc1ccc2c(c1)Oc1ccc([N+](=O)[O-])cc1C(=O)N2	none
Clc1nssc1=Nc1ccc(Br)cc1	HttQ103 aggreg inconclusive
COc1ncc2nc(-c3ccc(F)cc3)c(=O)n(C)c2n1	none (no result: HttQ103 aggreg, ERK EGF block)
COc1cc(/C=C2\SC(=S)N(Nc3ccccc3)C2=O)ccc1O	HttQ103 aggreg inconclusive, ERK EGF block inconclusive
N=C(N)N	none (no result: HttQ103 aggreg, HTT ATP protect)
CCc1[nH]nc2c1C(C(C)C)C(C#N)=C(N)O2 (configuration not stated)	HttQ103 aggreg 11.2µM (no result: ERK EGF block)
COc1ccc(-c2cc(CNC(=O)CCl)on2)cc1	HttQ103 aggreg 18µM (no result: ERK EGF block)
CCOC(=O)c1cnc(-n2nc(C)cc2C)nc1NNc1nc(-c2ccccc2)cc(-c2ccccc2)n1	HttQ103 aggreg 10µM
CC(=O)c1c(C)oc2ccc(N(C(C)=O)S(=O)(=O)c3cccc4cccnc34)cc12	none
O=C(O)c1cc2c(cc1S(=O)(=O)O)[C@H]1[C@@H]([C@H]3[C@H]2[C@@]2(Cl)C(Cl)=C(Cl)[C@]3(Cl)C2(Cl)Cl)[C@]2(Cl)C(Cl)=C(Cl)[C@@]1(Cl)C2(Cl)Cl	none (no result: HttQ103 aggreg, ERK EGF block)
CS(=O)(=O)N1CCC2(CCN(Cc3ccncc3)CC2)CC1	none (no result: HttQ103 aggreg)
Cc1ccc(CSC(Nc2ccc(F)cc2)=C(C#N)C#N)cc1	HttQ103 aggreg 6.31µM
COc1cc(-c2ccc(N=C=O)c(OC)c2)ccc1N=C=O	none (no result: HttQ103 aggreg, ERK EGF block)
O=C(c1ccccc1)N1CCN(c2ncnc3sc4c(c23)CCC4)CC1	HttQ103 aggreg 35µM (no result: ERK EGF block)
COc1ccc2cc3c(N)nn(C(=O)Cc4ccccc4OC)c3nc2c1	HttQ103 aggreg 4.5µM (no result: ERK EGF block)
COc1nc(Cl)nc(Cl)c1Cl (tested in a mixture with another compound)	none (no result: HttQ103 aggreg, ERK EGF block)
O=C(Nc1ccc2nc3n(c(=O)c2c1)CCCC3)c1cccc([N+](=O)[O-])c1	none
CC1=C(/C=C\C(=O)O)C(C)(C)CCC1	none (no result: HttQ103 aggreg, ERK EGF block)
Cc1cc2ccccn2c1C(=O)c1ccc(NN)c([N+](=O)[O-])c1	ERK EGF block 25.1µM
COc1ccc(-c2oc3cc(O[C@@H]4OC(CO)C(O)C(O)C4O)c(OC)c(O)c3c(=O)c2OC)cc1O (some centres not stated)	none (no result: HttQ103 aggreg, HTT ATP protect)
CN1/C(=C\C(=O)Nc2ccc(Br)cc2)C(C)(C)c2ccccc21	ERK EGF block inconclusive
NC(=O)NOCc1ccc(Cl)cc1Cl	none
COc1cccc(-c2coc3ccc(Br)cc3c2=O)c1	none (no result: HttQ103 aggreg)
O=C(Nc1ccc2nc3n(c(=O)c2c1)CCCC3)c1cc([N+](=O)[O-])ccc1F	HttQ103 aggreg 14.1µM
O=C(N/N=C/c1cccc2cccnc12)c1ccccc1O	none
O=C(NCCNC[C@@H](O)COc1ccc(O)cc1)N1CCOCC1	none (no result: HttQ103 aggreg)
NC(=S)N/N=C1\CCOc2ccc(F)cc21	none
c1nc(N2CCOCC2)c2c3c(sc2n1)CCCC3	HttQ103 aggreg inconclusive (no result: ERK EGF block)
COC(=O)c1nnc(SC)nc1C(=O)OC	none (no result: HttQ103 aggreg, HTT ATP protect)
CCOc1ccc(C(=O)Nc2nc3ccccc3[nH]2)cc1OCC	HttQ103 aggreg 13µM
CCCC[C@@H]1C[C@H]1C(NC(=O)c1cccs1)c1ccc(C(F)(F)F)cc1 (some centres not stated)	none (no result: HttQ103 aggreg)
CCN(CC)S(=O)(=O)c1ccc(Oc2ccccc2)cc1	HttQ103 aggreg 16µM (no result: ERK EGF block)
COc1ccc2cc3c(N)nn(C(=O)C4CCC(C(C)(C)C)CC4)c3nc2c1 (configuration not stated)	HttQ103 aggreg 10µM (no result: HTT ATP protect)
CC1(C)O[C@H]2[C@@H](O1)[C@@H](On1nnc3ccc(Cl)cc31)O[C@@H]2[C@@H]1COC(C)(C)O1	none (no result: HttQ103 aggreg, ERK EGF block)
CC(C)(C)Nc1oc(-c2ccccc2)nc1-c1ccccc1F	none (no result: HttQ103 aggreg)
CCOC(=O)C1CCN(c2nc3cc(OC)ccc3cc2C#N)CC1	HttQ103 aggreg inconclusive (no result: ERK EGF block)
c1ccc(CN2CCC(Nc3nc(-c4cccnc4)nc4ccccc34)CC2)cc1	none
CCN(CC)C(=O)CSC(Nc1ccc(F)cc1)=C(C#N)C#N	none
O=C(NCCc1ccccc1)c1cccc(Br)n1	none (no result: HttQ103 aggreg, ERK EGF block)
CCOC(=O)CSc1nc2ccccc2c(=O)n1CC	none (no result: ERK EGF block)
c1ccsc1	none (no result: HttQ103 aggreg, ERK EGF block)
CN1CCN(c2ncc3nc(-c4cccs4)c(=O)n(CCc4ccccc4)c3n2)CC1	none (no result: HttQ103 aggreg, ERK EGF block)
CCCCC/C=C\C/C=C\C/C=C\CCCCC(=O)NCCCC(=O)O	none (no result: HttQ103 aggreg)
COc1ccc(-n2cnc3cc([N+](=O)[O-])ccc32)cc1	none (no result: HttQ103 aggreg, HTT ATP protect)
